Screening data from PubChem BioAssay.
HP1b binding inh: blocks HP1-beta chromodomain binding to methylated histone tails | 390,000 tested, 0.56% active | P83916 | AlphaScreen HP1-beta / biotin-H3K9me3 peptide binding | Potency, µM (titrated, usually from 114 µM), without a hit: top-dose activity change, negative = inhibition, actives largely listed as inhibitors; also: nearly all actives have a fitted effect of over 70% in size
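HP1-beta protein (50 nM final) preincubated 30 min at room temperature with biotinylated H3(1-18)K9me3 peptide (50 nM) in PBS pH 7.4, 0.01% Tween-20, then compound added for 30 min. AlphaScreen streptavidin donor/nickel chelate acceptor beads (10 ug/mL final), 30 min dark, luminescence read.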
G9a block: G9a (human) methyltransferase inhibition; Q96KQ7; G9a H3K9 monomethylation, AlphaScreen, 2 h; Potency, µM (titrated, usually from 102 µM), for the others: top-dose activity, negative = inhibition, actives largely listed as inhibitors; 350,000 tested, 8.8% active; also: % is scaled to controls: 0 for no effect and ±100 for the full control effect; nearly all actives have a fitted effect of over 75% in size
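AlphaScreen detection with an anti-monomethyl H3K9 antibody quantified product after a 2 h room-temperature reaction containing 500 nM biotinylated H3K9 peptide, 20 µM SAM and 20 nM enzyme, which had been preincubated 15 min with compound.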
PLK1 PBD block: blocks phosphopeptide binding to human PLK1 polo-box domain; P53350; Plk1 PBD binding of FITC phosphopeptide, fluorescence polarization; Potency, µM, inactives show max response, negative = inhibition, most hits filed as inhibitors; 360,000 tested, 2.8% active; also: series mostly up to about 57 µM; % is scaled to controls: 0 for no effect and ±100 for the full control effect; nearly all actives have a fitted effect of over 65% in size
Target sequence (P53350 whole entry, looked up, the tested form may be a part): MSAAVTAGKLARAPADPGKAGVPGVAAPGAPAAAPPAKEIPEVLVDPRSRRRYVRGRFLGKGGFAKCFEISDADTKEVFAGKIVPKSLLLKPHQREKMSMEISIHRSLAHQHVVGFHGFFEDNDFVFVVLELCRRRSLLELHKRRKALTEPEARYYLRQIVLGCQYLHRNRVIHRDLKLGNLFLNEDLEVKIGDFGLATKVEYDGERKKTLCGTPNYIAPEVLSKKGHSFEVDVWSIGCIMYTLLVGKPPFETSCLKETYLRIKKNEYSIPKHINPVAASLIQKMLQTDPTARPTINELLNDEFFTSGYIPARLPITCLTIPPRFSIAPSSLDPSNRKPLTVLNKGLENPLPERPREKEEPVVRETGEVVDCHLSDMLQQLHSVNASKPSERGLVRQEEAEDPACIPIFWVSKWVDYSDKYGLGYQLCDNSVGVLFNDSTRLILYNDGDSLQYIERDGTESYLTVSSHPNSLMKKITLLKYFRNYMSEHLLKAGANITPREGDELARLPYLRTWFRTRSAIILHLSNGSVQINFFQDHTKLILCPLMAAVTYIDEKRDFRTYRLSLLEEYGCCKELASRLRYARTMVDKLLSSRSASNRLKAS
JMJD2A Tudor inh: inhibitors of human JMJD2A Tudor domain | AID 504339 | AlphaScreen JMJD2A-Tudor / H3K4me3 peptide binding | Potency, µM (titrated, usually from 114 µM), without a hit: top-dose activity change, negative = inhibition, hits mostly inhibitors | 390,000 tested, 4.4% active; also: % is scaled to controls: 0 for no effect and ±100 for the full control effect; nearly all actives have a fitted effect of over 50% in size
12-LOX inh: inhibitors of human 12S-lipoxygenase ALOX12. 580,000 tested, 1.1% active. purified 12hLO, xylenol orange hydroperoxide absorbance. P18054. Potency, µM (titrated, usually from 108 µM), inactives show at the top dose activity change, negative = inhibition, most hits filed as inhibitors; also: % is scaled to controls: 0 for no effect and ±100 for the full control effect
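Purified human 12hLO (150 nM final) in 25 mM Hepes, 0.01% Triton X-100, pH 7.0 was preincubated 15 min at room temperature with compound. Then 40 uM arachidonic acid was added, 30 min. Hydroperoxide was read by Fe-XO absorbance ratio 573/405 nm.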
BAZ2B inh: blocks human BAZ2B. AlphaScreen BAZ2B-H3K14Ac peptide displacement. Q9UIF8. 360,000 tested, 4.4% active. Potency, µM (doses to about 114 µM), for inactives: at the highest dose activity change, negative = inhibition, hits mostly inhibitors; also: % is scaled to controls: 0 for no effect and ±100 for the full control effect; nearly all actives have a fitted effect of over 60% in size
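AlphaScreen luminescence quantifies BAZ2B engagement of H3K14Ac peptide; the protein and biotinylated peptide are both at 50 nM final, buffer PBS pH 7.4 with 0.01% Tween-20, all steps at room temperature.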
* marks the source's active call; other numbers are inactive results; u = inconclusive; x = no result shown; ! = repeats disagree; [ ] = dose if it differs, or a comment. This is a sample that favours compounds with a hit; in the whole collection about 9% have one here. Calls follow the shape of the dose curve; as a rule, active = well fitted curve in the direction sought with a large enough effect; inconclusive = small, poorly fitted or top-dose-only effect, or another doubt; inactive = no such curve, though single readings can be large; an effect the other way counts as inactive or inconclusive. Potency is read from the fitted curve at half-maximal effect.

SMILES | HP1b binding inh | G9a block | PLK1 PBD block | JMJD2A Tudor inh | 12-LOX inh | BAZ2B inh
O=C1CN(c2nc3ccccc3n3cnnc23)CC(=O)N1CCc1ccccc1 | 31% | 79µM* | 3% | -10% | u | -4%
Cc1ccc2nc(CSc3nc(C)ccc3C#N)[nH]c2c1 | 22% | 2.8µM* | u | u | u | -1%
CCOC(=O)c1c(C)n(C)c2ccc(O)c(CN(C)C)c12 | -5% | u | 2% | -27% | 0% | -35%
CCN(Cc1ccccc1)C(=O)CCc1nc(-c2ccc(C)cc2)no1 | 80% | 140% | -7% | 20% | 0% | 43%
CCC(C)c1ccc(NC(=S)NCCn2cc(Cl)cn2)cc1 (configuration not stated) | 0% | x | -16% | -16% | 35µM* | -2%
Cc1cccnc1NC(=O)c1ccc(Br)o1 | 28% | -5% | -1% | -9% | -15% | 12%
COc1ccc(OCc2nc(N)nc(Nc3ccccc3)n2)cc1 | 5% | u | -7% | -19% | u | -3%
CCCCN(C(=O)CSc1nnc(Nc2ccccc2)s1)c1c(N)n(CCC)c(=O)[nH]c1=O | 37% | 40µM* | u | -13% | -9% | -5%
CC(C)N(Cc1nc(-c2ccccc2)no1)C(=O)CSc1ccccc1 | 50% | 6%[59 µM] | 15µM* | 27% | -9% | 20%
CCN(Cc1nc(COC)no1)Cc1cn[nH]c1-c1ccc(F)cc1 | x | x | x | x | 5% | x
CC(C)COc1ccc(C(=O)N(Cc2ccc(N(C)C)cc2)Cc2ccco2)cc1 | -15% | 16µM* | x | 14µM* | 0% | 13µM*
CCOC(=O)c1ccc(N2C(=O)CC(NC3CCN(C(=O)c4cccc(Cl)c4)CC3)C2=O)cc1 (configuration not stated) | 40% | 16µM* | -8% | -17% | x | -1%
CCCCOc1ccc(N=Nc2ccc(N)nc2N)cn1 | u | 20%[0.501 µM] | -8% | 35µM* | u | 14%
NC1=C(c2ccc([N+](=O)[O-])cc2)C(=O)CO1 | 33% | -9%[59 µM] | -1% | 4% | -4% | 6%
COc1ccc(-c2nc(C)c(C(C)=O)n2O)cc1[N+](=O)[O-] | 37% | 56µM* | -14% | -26% | -7% | -16%
CCn1c(=NC(=O)CCS(=O)(=O)c2ccccc2)sc2cccc(OC)c21 | 12% | x | -9% | -12% | 453% | -5%
CCCSCCCNC(=O)c1ccc(Cn2c(=O)c3cccn3c3cccnc32)cc1 | 39% | 10%[59 µM] | x | 10% | -14% | 2%
C=CCn1c(O)c(CN2CCCCC2)c(C)c(C#N)c1=O | 19% | 50µM* | -5% | -16% | -7% | -33%
COc1ccc(-c2cn3cc([N+](=O)[O-])ccc3n2)cc1OC | 27% | -13% | -5% | -22% | -9% | -28%
CCCN(C)c1nccnc1OC1CCN(C(=O)C2CCC2)C1 (configuration not stated) | x | x | x | x | 29% | x
CC(C)(C)n1cnc2cc(NCc3ccc(Br)cc3)ccc21 | u | 50µM* | 21µM* | 20µM* | 498% | 32µM*
CC1(C)CC(=O)C2=C(C1)N1CCc3cc4c(cc3C1=CC2c1ccc(F)cc1)OCCCO4 (configuration not stated) | x | x | x | x | 25µM* | x
COc1ccc(-n2c(=O)c3ccccc3c3ccccc3c2=O)c(OC)c1 | 30% | 10µM* | -15% | -30% | 1% | -8%
CCOC(=O)c1c(C)[nH]c(C(=O)CSc2nnc(-c3cccs3)n2Cc2ccccc2)c1C | 35% | 9% | 2% | -15% | -30% | -4%[57.1 µM]
C=CCN=c1scc(-c2ccco2)n1/N=C/c1ccc(O)c(O)c1O | 14µM* | 7.9µM* | 7.5µM* | 50µM* | 18µM* | 13µM*
SMILES | HP1b binding inh | G9a block | PLK1 PBD block | JMJD2A Tudor inh | 12-LOX inh | BAZ2B inh
CCC(C(=O)N1CCN(Cc2ccc3c(c2)OCO3)CC1)n1nnc2ccccc2c1=O (configuration not stated) | x | x | 0% | x | -6% | x
Nn1c(SCC(=O)NCCCc2ccccc2)nnc1-c1cccnc1 | 45% | 50µM* | -4% | 5% | 1% | -2%
COc1ccc(N2CCN(CC(O)COC(C)(C)C)CC2)cc1 (configuration not stated) | u | 10µM* | 0% | 18µM* | -16% | 45µM*
CCN(CC)C(=S)SC1=CCS(=O)(=O)C1 | 45% | 20µM* | -15% | 3%[11.4 µM] | -33% | x
Cc1noc([C@H]2CCN(Cc3ccc4c(c3)CCO4)C[C@H]2NC(=O)C2CC2)n1 | x | x | x | x | 72% | x
O=C(NC1CCCCC1)C(c1ccccc1F)n1c(=O)c(-c2ccco2)nc2ccccc21 (configuration not stated) | x | x | -22% | x | u | x
Cc1cccc(C)c1NC(=S)N/N=C1\CC2CC=CC12 (configuration not stated) | u | 13µM* | 15µM* | -34% | 0% | -27%
CCOC(=O)CC(=O)CSc1nc2nc(C)cc(C)n2n1 | 19% | u | 0% | -14% | -21% | 1%
COc1ccc(NC(=S)NCc2ccc3c(c2)cc(C)n3C)cc1 | u | 40µM* | -15% | 50µM* | u | 45µM*
COc1ccc(-c2nn3c(-c4ccco4)nnc3s2)cc1OC | -21% | 7%[12.7 µM] | u | -5%[11.4 µM] | 0% | 3%
CCCCn1c(=O)[nH]c2nc3cc(N)ccc3nc2c1=O | 7% | 3.5µM* | 4.7µM* | -25% | u | u
COc1ccc(C(=O)Oc2ccc(C3NC(=O)c4c(sc5c4CCN(C)C5)N3)cc2OC)cc1 (configuration not stated) | u | 26%[59 µM] | x | 56µM* | 50% | 7%
Cc1cc(C)c2cc(C(=O)N3CCC(C(=O)c4ccc(F)cc4)CC3)[nH]c2c1 | 6% | x | -8% | -27% | u | -39%
CCN(CC)CCC(=O)N1c2ccccc2Sc2ccc(Cl)cc21 | 38% | -39%[12.7 µM] | 3% | -11% | u | 3%
O=C(Nc1ccc2c(c1)OCO2)N1CCCc2ccccc21 | 15% | 56µM* | -11% | -7% | u | -16%
CC(=O)Oc1ccc(C(=O)NCCc2ccccc2)cc1 | 32% | -6% | -4% | -6% | 2% | -4%
CCOC(=O)N1C(=O)NC(=O)C1c1ccccc1 (configuration not stated) | 16% | x | -7% | -15% | 2% | x
CCOC(=O)c1sc2nc(CSc3nc4ccccc4n3CC)[nH]c(=O)c2c1C | 23% | 13%[59 µM] | 7% | -15% | 37% | 6%
